A1 inh: inhibitors of the anti-apoptotic protein A1, read as caspase activation | MEF A1-2A-BIM cells, Caspase-Glo 3/7 luminescence, 3 h; percent of clofoctol response, vehicle zero | caspase activation, % (no concentration beside the values) | 330,000 compounds, 0.066% hits | AID 2462;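 active = over half of replicate activation scores above 10%, or exactly half above 10 with the replicate mean above 10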
NOD2-RIPK2 inh: inhibitors of human NOD2-RIPK2 interaction; O43353; CHO BLA complementation NOD2-RIPK2, CCF4 ratio; inhibition, % at 4.98 µM; 360,000 compounds, 0.38% hits; AID 624267; in the data active = inhibition above about 21%;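 also: 0% = vehicle only and 100% = reference blocker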
NTR1 agonist: NTR1 (human) agonism | AID 493036 | NTR1-U2OS beta-arrestin-GFP spot imaging, agonist mode | activation, % at 20 µM | P30989 | 330,000 compounds, 0.17% hits;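 active = activation at or above 40% of the spot to cytoplasm intensity ratio, with at least 20 cells analyzed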;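 also: 0% = DMSO without peptide and 100% = 100 nM NTR1 peptide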
Target sequence (P30989 whole entry, looked up): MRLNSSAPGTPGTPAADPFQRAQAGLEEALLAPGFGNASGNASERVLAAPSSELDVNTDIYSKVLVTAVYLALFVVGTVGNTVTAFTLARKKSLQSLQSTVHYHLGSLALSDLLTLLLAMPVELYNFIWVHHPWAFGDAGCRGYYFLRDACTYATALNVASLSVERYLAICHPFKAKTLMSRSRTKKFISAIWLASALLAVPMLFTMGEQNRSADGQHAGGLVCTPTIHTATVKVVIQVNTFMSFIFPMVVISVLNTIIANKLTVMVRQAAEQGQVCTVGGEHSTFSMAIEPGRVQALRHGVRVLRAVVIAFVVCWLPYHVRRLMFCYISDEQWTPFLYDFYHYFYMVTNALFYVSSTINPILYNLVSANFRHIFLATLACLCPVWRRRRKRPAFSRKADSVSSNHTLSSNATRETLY
TLR9-MyD88 inh: blocks human TLR9 binding to MyD88 | CHO BLA complementation TLR9-MyD88, CCF4 FRET ratio | inhibition, % at 4.98 µM | 340,000 compounds, 0.21% hits;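 active = inhibition above the mean over all tested compounds plus 3 SD, cut at about 21% in these data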;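 also: 0% = DMSO only wells and 100% = clavulanate BLA inhibitor control wells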
TLR4 MyD88 comp: blocks binding of human TLR4 to MyD88; O00206+Q99836; HeLa CL3-4 TLR4/MyD88 BLA complementation, FRET ratio; inhibition, % at 8.4 µM; 200,000 compounds, 0.18% hits; in the data active = inhibition above about 25%;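 also: 0% = vehicle and 100% = reference inhibitor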
B2AR ag: agonists of human beta-2 adrenergic receptor inducing internalization | Am2.2-beta2AR cells, FAP receptor internalization, flow cytometry | AID 504454 | response, % (test concentration not listed) | 340,000 compounds, 0.43% hits | P07550;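 active = response above a set limit, near 3 SD of response in nonfluorescent compounds, cut at about 42% in these data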
TLR9-MyD88 cf: confirmation of human TLR9-MyD88 binding inhibitors. shares compounds with TLR9-MyD88 inh. CHO TLR9/MyD88 BLA complementation, CCF4 FRET ratio. inhibition, % at 4.98 µM. 680 compounds, 51% hits. AID 540250;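 active = mean inhibition across three repeats above about 21% taken from the earlier screen, limit read from the data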;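 also: blue over green emission ratio reports constitutive TLR9 MyD88 association via BLA complementation; 0% = DMSO vehicle wells and 100% = clavulanate BLA inhibitor wells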
BLA counter-1: counter-screen for TLR9-MyD88 inhibitors: non-selective beta-lactamase inhibitors; shares compounds with TLR9-MyD88 inh; CHO-BLA cells, CCF4 FRET ratio, BLA reporter; inhibition, % at 4.98 µM; 680 compounds, 7% hits; AID 540251;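 active = mean inhibition above a 50% cutoff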;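 also: counterscreen of TLR9-MyD88 hits on CMV-driven BLA in CHO-K1 cells; 0% = DMSO alone and 100% = clavulanate blocking BLA; higher means less blue over green ratio so more BLA blockade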
TLR9 CHO cytotox: counter-screen for TLR9-MyD88 inhibitors: cytotoxicity in CHO cells; shares compounds with TLR9-MyD88 inh; inhibition, % at 4.98 µM; luminescence; 680 compounds, 39% hits; in the data active = inhibition above about 11%
NOD2-RIPK2 conf: confirmation of human NOD2-RIPK2 interaction inhibitors | CHO cells, NOD2-RIPK2 BLA complementation, CCF4 FRET | AID 624370 | 1,200 compounds, 70% hits | shares compounds with NOD2-RIPK2 inh | inhibition, % at 4.98 µM;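 active = mean inhibition across replicates above a set limit taken from the earlier primary screen, cut at about 21% in these data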;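 also: 0% = DMSO-only wells and the high end = clavulanate BLA-blocked wells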
BLA counter-2: counter-screen for NOD2-RIPK2 interaction inhibitors: BLA reporter; shares compounds with NOD2-RIPK2 inh; CHO BLA reporter, CCF4 FRET ratio, counterscreen; inhibition, % at 4.98 µM; 1,200 compounds, 57% hits; AID 624371;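 active = mean inhibition above the low-control mean inhibition plus three low-control SD, cut at about 11% in these data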;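 also: 0% = DMSO only wells and 100% = clavulanate high control wells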
* = called active by the depositor; · = no result given. The list is not random: actives were taken first. Their share in the collection is about 0.97%.

SMILES	A1 inh	NOD2-RIPK2 inh	NTR1 agonist	TLR9-MyD88 inh	TLR4 MyD88 comp	B2AR ag	TLR9-MyD88 cf	BLA counter-1	TLR9 CHO cytotox	NOD2-RIPK2 conf	BLA counter-2
O=C(NC1=NCCS1)Nc1ccccc1	-6	-5	-1	0	9	1	·	·	·	·	·
Cc1ccc(/C=C2/NC(=O)N(Cc3ccc(Br)cc3)C2=O)o1	0	12	0	22*	-4	6	2	2	13*	·	·
O=C(CSc1c2c(nc3cc(Cl)ccc13)CCCC2)NCCN1CCOCC1	-1	-6	2	0	10	-13	·	·	·	·	·
OCCN(CCO)c1nc(N2CCCCC2)c2nc(N(CCO)CCO)nc(N3CCCCC3)c2n1	·	36*	5	25*	10	11	16	20	2	47*	51*
CCOC(=O)COc1ccccc1/C=C\[N+](=O)[O-]	3	87*	·	33*	22	51*	47*	6	96*	·	·
Cc1ccc(-c2cc(NC(=O)c3ccccc3)on2)cc1	-7	-6	1	24*	·	3	2	0	-2	·	·
COc1ccc([C@H]2/C=C\CN(C(=O)CC(C)(C)C)[C@@H](C)C(=O)N2Cc2ccc(F)cc2)cc1	0	6	2	-5	·	-8	·	·	·	·	·
NNC(=O)c1oc2nc(-c3ccc(Cl)cc3)cc(-c3ccccc3)c2c1N	0	26*	·	24*	·	-13	46*	41	1	62*	67*
Cc1cc(C)n2nc(SCC(=O)N/N=C/c3ccccc3F)nc2n1	-1	2	-1	7	4	-16	·	·	·	·	·
O=C1C=CC(=O)N1CCNc1ncc(C(F)(F)F)cc1Cl	·	47*	29	28*	9	69*	32*	11	100*	86*	24*
Cc1cc(C(=O)OCC(=O)N2CC(=O)Nc3ccccc32)c(C)n1-c1ccccc1	1	1	-1	-8	-18	-2	·	·	·	·	·
CCCCNS(=O)(=O)c1ccc2nc(-c3cccnc3)cc(C(=O)NCCCN(CC)CC)c2c1	1	·	0	·	4	·	·	·	·	·	·
COc1ccc(OC)c(CNS(=O)(=O)c2cn(C)cn2)c1	0	-1	0	-11	·	2	·	·	·	·	·
COc1ccc2c(C#N)c3ccccn3c2c1	0	11	0	21*	24	0	5	8	7	·	·
Nc1ccc(-c2cc(-c3ccc(N)cc3)nc(-c3ccccc3)n2)cc1	0	2	2	-1	-11	4	·	·	·	·	·
CN1C(=O)c2cccc3c(S(=O)(=O)N(C)C)ccc1c23	-1	22*	0	10	·	-6	·	·	·	11	16*
Cc1ccc(SCc2[nH]nc3c2C2(CCSCC2)C(C#N)=C(N)O3)cc1	0	-10	-1	-8	-12	7	·	·	·	·	·
CC(=O)C1=C(C)NC(SCC(=O)c2ccc(Cl)c(Cl)c2)=C(C#N)C1c1ccco1 (stereo not given)	-1	4	2	21*	18	10	7	8	9	·	·
CCNC(=S)N/N=C(\C)c1ccc(Cl)s1	0	-13	2	-6	-5	-7	·	·	·	·	·
CCCC(=O)NC1=C(Cl)C(=O)c2ccccc2C1=O	·	71*	·	37*	·	38	61*	6	99*	90*	29*
CC1CCN(CC(C)CNC(=O)c2cc(-c3ccccn3)nc3ccccc23)CC1 (stereo not given)	0	5	2	4	8	-16	·	·	·	·	·
CCS(=O)(=O)c1ncc(Cl)c(C(=O)Nc2ccc(S(=O)(=O)N3CCC(C)CC3)cc2)n1	42*	96*	28	58*	·	24	49*	43	99*	96*	48*
Cc1cccc(C(=O)NCC(C)NC(=O)c2cccc(C)c2)c1 (stereo not given)	1	-1	4	-3	·	-7	·	·	·	·	·
O=C(O)C1CC(c2ccccc2)=Nc2ccccc2S1 (stereo not given)	-2	-6	3	-1	·	-4	·	·	·	·	·
Cc1cc(C)c2nc(NNC(=O)c3cc(-c4cccs4)nc4ccccc34)sc2c1	1	15	11	25*	7	12	1	4	-2	·	·
SMILES	A1 inh	NOD2-RIPK2 inh	NTR1 agonist	TLR9-MyD88 inh	TLR4 MyD88 comp	B2AR ag	TLR9-MyD88 cf	BLA counter-1	TLR9 CHO cytotox	NOD2-RIPK2 conf	BLA counter-2
COc1ccc(-c2nc3c4c(ncn3n2)-c2ccccc2CC42CCCC2)cc1	0	4	-2	8	3	9	·	·	·	·	·
CCOC(=O)N1CCN(C(=O)c2ccc3c(c2)sc2nc(-c4ccc(OC)cc4)cn23)CC1	2	2	4	-6	6	5	·	·	·	·	·
Nc1ccc2nc3c(=O)n(C4CCCCC4)c(=O)[nH]c3nc2c1	0	41*	-1	35*	·	-41	18	23	1	59*	66*
O=[N+]([O-])c1ccc(N2N=C(c3ccco3)CC2c2ccccc2)cc1 (stereo not given)	-2	56*	0	38*	20	-43	21*	22	1	49*	53*
CNC[C@@H]1Oc2ccc(NC(=O)Nc3c(C)noc3C)cc2CC(=O)N([C@H](C)CO)C[C@H]1C	0	1	2	3	·	1	·	·	·	·	·
O=[N+]([O-])c1ccc(N2N=C(c3ccccc3)CC2c2ccccc2O)cc1 (stereo not given)	0	39*	0	40*	·	-137	33*	38	6	51*	65*
CCN(CC)c1ccc(/C=C/c2cc(-c3ccccc3)c3ccccc3n2)cc1	1	69*	·	55*	·	-874	70*	80*	5	80*	86*
CC(C)CNC(=O)COC(=O)c1c2c(nc3ccccc13)/C(=C\c1cccs1)CC2	·	47*	·	30*	·	-5	46*	54*	12*	70*	77*

Screens (PubChem)
